# Results: the supplement of paper PMC8728848
# The sample as a whole holds a higher share of the strongest signals than the screen did.
# Tests used:
# Experiment in all cases: glycan array binding signal (z-score within array); higher = stronger binding
# Conditions in all cases: glycan notation: IUPAC condensed, linker removed
# [1] = target: Fuc(a1-2)Gal(b1-3)GalNAc
# Summary of the method: (§1)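 The binding signal is a Z-score computed within each array and averaged over linkers. Arrays of the same protein sequence at different concentrations or buffers were also averaged together. Data originate from 3228 arrays in the Consortium for Functional Glycomics database, kept only where the protein sequence was available.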
# [2] = target: Fuc(a1-2)Gal(b1-3)GalNAc(b1-4)[Neu5Ac(a2-3)]Gal(b1-4)Glc
# Summary of the method: as §1
# [3] = target: Fuc(a1-2)Gal(b1-4)Glc
# Summary of the method: as §1
# [4] = target: Fuc(a1-2)Gal(b1-4)[Fuc(a1-3)]GlcNAc(b1-3)Gal(b1-4)[Fuc(a1-3)]GlcNAc(b1-3)Gal(b1-4)[Fuc(a1-3)]GlcNAc
# Summary of the method: as §1
# [5] = target: Fuc(a1-2)Gal6S(b1-3)GlcNAc6S
# Summary of the method: as §1
# [6] = target: Fuc(a1-2)[Gal(a1-3)]Gal(b1-3)GlcNAc
# Summary of the method: as §1
# [7] = target: Fuc(a1-2)[Gal(a1-3)]Gal(b1-3)GlcNAc(b1-2)Man(a1-3)[Fuc(a1-2)[Gal(a1-3)]Gal(b1-3)GlcNAc(b1-2)Man(a1-6)]Man(b1-4)GlcNAc(b1-4)[Fuc(a1-6)]GlcNAc
# Summary of the method: as §1
# [8] = target: Fuc(a1-2)[Gal(a1-3)]Gal(b1-4)GlcNAc(b1-2)Man(a1-3)[Fuc(a1-2)[Gal(a1-3)]Gal(b1-4)GlcNAc(b1-2)Man(a1-6)]Man(b1-4)GlcNAc(b1-4)GlcNAc
# Summary of the method: as §1
# [9] = target: Fuc(a1-2)[GalNAc(a1-3)]Gal(b1-3)GlcNAc(b1-2)Man(a1-3)[Fuc(a1-2)[GalNAc(a1-3)]Gal(b1-3)GlcNAc(b1-2)Man(a1-6)]Man(b1-4)GlcNAc(b1-4)[Fuc(a1-6)]GlcNAc
# Summary of the method: as §1
# [10] = target: Fuc(a1-2)[GalNAc(a1-3)]Gal(b1-3)GlcNAc(b1-6)GalNAc
# Summary of the method: as §1
# [11] = target: Gal(a1-3)[Gal(a1-4)]Gal(b1-4)GlcNAc
# Summary of the method: as §1
# [12] = target: Gal(a1-4)Gal(b1-3)GlcNAc(b1-2)Man(a1-3)[Gal(a1-4)Gal(b1-3)GlcNAc(b1-2)Man(a1-6)]Man(b1-4)GlcNAc(b1-4)GlcNAc
# Summary of the method: as §1
# [13] = target: Gal(b1-3)Gal(b1-4)GlcNAc
# Summary of the method: as §1
# [14] = target: Gal(b1-3)GlcNAc(b1-2)Man(a1-3)[Gal(b1-3)GlcNAc(b1-2)Man(a1-6)]Man(b1-4)GlcNAc(b1-4)GlcNAc
# Summary of the method: as §1
# [15] = target: Gal(b1-3)GlcNAc(b1-3)Gal(b1-4)[Fuc(a1-3)]GlcNAc
# Summary of the method: as §1
# [16] = target: Gal(b1-3)GlcNAc(b1-6)[Gal(b1-3)]GalNAc
# Summary of the method: as §1
# [17] = target: Gal(b1-4)GlcNAc(b1-2)Man(a1-3)[Gal(b1-4)GlcNAc(b1-2)Man(a1-6)]Man(b1-4)GlcNAc(b1-4)[Fuc(a1-6)]GlcNAc
# Summary of the method: as §1
# [18] = target: Gal(b1-4)GlcNAc(b1-2)Man(a1-3)[Gal(b1-4)GlcNAc(b1-2)Man(a1-6)][Gal(b1-4)GlcNAc(b1-4)]Man(b1-4)GlcNAc(b1-4)[Fuc(a1-6)]GlcNAc
# Summary of the method: as §1
# [19] = target: Gal(b1-4)GlcNAc(b1-2)Man(a1-3)[Gal(b1-4)GlcNAc(b1-2)Man(a1-6)][GlcNAc(b1-4)]Man(b1-4)GlcNAc(b1-4)[Fuc(a1-6)]GlcNAc
# Summary of the method: as §1
# [20] = target: Gal(b1-4)GlcNAc(b1-3)Gal(b1-4)GlcNAc(b1-2)Man(a1-3)[Gal(b1-4)GlcNAc(b1-3)Gal(b1-4)GlcNAc(b1-2)Man(a1-6)]Man(b1-4)GlcNAc(b1-4)[Fuc(a1-6)]GlcNAc
# Summary of the method: as §1
# [21] = target: Gal(b1-4)GlcNAc(b1-3)Gal(b1-4)GlcNAc(b1-3)Gal(b1-4)GlcNAc(b1-2)Man(a1-3)[Gal(b1-4)GlcNAc(b1-3)Gal(b1-4)GlcNAc(b1-3)Gal(b1-4)GlcNAc(b1-2)Man(a1-6)]Man(b1-4)GlcNAc(b1-4)GlcNAc
# Summary of the method: as §1
# [22] = target: Gal(b1-4)GlcNAc(b1-3)Gal(b1-4)GlcNAc(b1-3)Gal(b1-4)GlcNAc(b1-2)[Gal(b1-4)GlcNAc(b1-3)Gal(b1-4)GlcNAc(b1-3)Gal(b1-4)GlcNAc(b1-6)]Man(a1-6)[Gal(b1-4)GlcNAc(b1-3)Gal(b1-4)GlcNAc(b1-3)Gal(b1-4)GlcNAc(b1-2)Man(a1-3)]Man(b1-4)GlcNAc(b1-4)[Fuc(a1-6)]GlcNAc
# Summary of the method: as §1
# [23] = target: Gal(b1-4)GlcNAc(b1-3)Gal(b1-4)GlcNAc(b1-3)Gal(b1-4)GlcNAc(b1-3)Gal(b1-4)GlcNAc(b1-2)Man(a1-3)[Gal(b1-4)GlcNAc(b1-3)Gal(b1-4)GlcNAc(b1-3)Gal(b1-4)GlcNAc(b1-3)Gal(b1-4)GlcNAc(b1-2)Man(a1-6)]Man(b1-4)GlcNAc(b1-4)GlcNAc
# Summary of the method: as §1
# [24] = target: Gal(b1-4)GlcNAc(b1-3)Gal(b1-4)GlcNAc(b1-3)Gal(b1-4)GlcNAc(b1-3)Gal(b1-4)GlcNAc(b1-3)Gal(b1-4)GlcNAc(b1-2)Man(a1-3)[Gal(b1-4)GlcNAc(b1-3)Gal(b1-4)GlcNAc(b1-3)Gal(b1-4)GlcNAc(b1-3)Gal(b1-4)GlcNAc(b1-3)Gal(b1-4)GlcNAc(b1-2)Man(a1-6)]Man(b1-4)GlcNAc(b1-4)GlcNAc
# Summary of the method: as §1
# [25] = target: Gal3S(b1-4)[Fuc(a1-3)]GlcNAc6S
# Summary of the method: as §1
# [26] = target: Gal3S6S(b1-4)GlcNAc
# Summary of the method: as §1
# [27] = target: Glc(a1-6)Glc(a1-6)Glc(a1-6)Glc
# Summary of the method: as §1
binder,measurement,setting,value
PX14343G-pdi-535-24-535 (Parabacteroides distasonis) (protein) LDTVPKDQLAPSTTWQTEADAKGFIVGCYKDLLDGNTLLYLDCGSDIGYNNFPWEGFRPWGDGSLSSSNPGQILYDYKSIRKANTFLENVDKVTFSSDAVKANYVAQAKAIRAYKYFLMNWWYGGVPIISSYSSADEAKVERNTEQEVRDYIAKDLDEALAGIAEAPEARGYIAKGAVLAIKMREALYYGDWQKAKDAAKAIIDLKQYELDPDYTNLFKVSGVDSKEIILADQNIETLDGLGTIGQMYNNVDQGWSSIVPTQNLVDMYEMSDGLTKEESKTYDAKHPFANRDPRMAMTILYPGRDWRGDVLNTLDEKLQDGTVNKNFPTYTDNASKSALTWAKYLDPMDQYGDVWSSGACPIVFRYAEVLLTYAEAANELSGPSDEIYGYLNQIRQRVGMGEVDKAKYGTKDKLRELIRRERTVELAGEGLRRADIVRWQEDGKMLAEKVMNGDLLRVTGTINYGESEPTKRAEITGTAVIETRQFSSRNRYLPIPQTSMDKNPNLKQNPGY,glycan array binding signal (z-score),[1],-1.05
same,glycan array binding signal (z-score),[2],-0.439
same,glycan array binding signal (z-score),[3],-0.597
same,glycan array binding signal (z-score),[4],-0.34
same,glycan array binding signal (z-score),[5],0.336
same,glycan array binding signal (z-score),[6],0.064
same,glycan array binding signal (z-score),[7],-0.242
same,glycan array binding signal (z-score),[8],2.43
same,glycan array binding signal (z-score),[9],-1.2
same,glycan array binding signal (z-score),[10],-0.366
same,glycan array binding signal (z-score),[11],2.67
same,glycan array binding signal (z-score),[12],-0.566
same,glycan array binding signal (z-score),[13],0.673
same,glycan array binding signal (z-score),[14],0.51
same,glycan array binding signal (z-score),[15],-0.53
same,glycan array binding signal (z-score),[16],0.402
same,glycan array binding signal (z-score),[17],-0.363
same,glycan array binding signal (z-score),[18],-0.426
same,glycan array binding signal (z-score),[19],-0.515
same,glycan array binding signal (z-score),[20],2.06
same,glycan array binding signal (z-score),[21],1.65
same,glycan array binding signal (z-score),[22],3.07
same,glycan array binding signal (z-score),[23],0.004
same,glycan array binding signal (z-score),[24],2.76
same,glycan array binding signal (z-score),[25],2.01
same,glycan array binding signal (z-score),[26],0.193
same,glycan array binding signal (z-score),[27],0.739
